Assay results published in PubChem BioAssay (NCI).
Several values for one entry are separate records, joined by “and”; a condition that tells them apart may be missing. Equal values may be shown once. The panel holds about 83,000 compounds, 20% with a hit somewhere; the sample as a whole holds those more often.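 In brief: 96-well plates, 48 h treatment, single concentration, percent growth endpoint.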 Activity calls are given as the source filed them. How the source made its calls: active means growth percent below 10; inactive means the rest.

These compounds were tested on MDA-MB-468 breast (assay: NCI-60 one-dose screen, 48 h (100 = growth as untreated, 0 = no growth, -100 = all killed)). Settings: 10 µM unless noted.
In the case of `CC1CN(/N=C/c2ccc([N+](=O)[O-])o2)C(=N)O1` (stereo not given), the growth is reported as 89.6% (inactive).
For `O=C(/C=C/c1cccc(C(F)(F)F)c1)Nc1cccc(C(F)(F)F)c1`, the growth was 55.6% (inactive).
`CCC[C@H](N[C@@H](C)C(=O)N1[C@H](C(=O)O)C[C@@H]2CCCC[C@@H]21)C(=O)OCC` was tested, and the growth was 101% (inactive).
For `CC(C(=O)n1cc(-c2ccccc2)c(-c2ccccc2)c1)c1ccccc1` (stereo not given), the growth was 104% (inactive).
With `Cn1cc(C(=O)c2nc(-c3c[nH]c4ccc(Br)cc34)no2)c2cc(Br)ccc21` the growth was 66.1% (inactive).
In the case of `Clc1cccc(Nc2ncnc3ccc(-c4cnc5[nH]ccc5c4)cc23)c1`, the growth is reported as -16.9% (active).
With `Nc1c(C(=O)Nc2ccccc2)sc2nc3c(cc12)CCCCCC3` the growth was -25% (active).
`O=c1[nH]c(-c2ccccn2)nc2sc3c(c12)CCCCC3` was tested, and the growth was 50% (inactive).
For `N#Cc1c(-c2ccccc2)nc2c(c(-c3ccc(Cl)cc3)nn2-c2ccccc2)c1-c1ccc([N+](=O)[O-])cc1`, the growth was 104% (inactive).
In the case of `O=C(O)CCC(NC(=O)OCc1ccccc1)C(=O)O` (stereo not given), the growth is reported as 101% (inactive).
In the case of `Cc1csc(NC(c2ccccc2)c2c(C)nc3ccccn23)n1` (stereo not given), the growth is reported as 100% (inactive).
For `COc1ccc(-c2onc(N)c2-c2cc(OC)c3c(c2)OCO3)cc1`, the growth was -29.2% (active).
For `O=C(CSc1nc(-c2ccc(Cl)cc2)cn1-c1ccc(Cl)cc1)c1ccc(Br)cc1`, the growth was 81.3% (inactive).
`N#Cc1c(-c2cccs2)cc(-c2cnccn2)nc1SCC(=O)Nc1ccc(Br)cc1` was tested, and the growth was 81.1% (inactive).
`COc1ccc2c(c1)CC/C(=C\c1cncc(Br)c1)C2=O` was tested, and the growth was 99.4% (inactive).
In the case of `Nc1nc(SCc2cccc([N+](=O)[O-])c2)c2[nH]cnc2n1`, the growth is reported as 64.5% (inactive).
For `Clc1ccc2sc(-c3ccccc3)nc2c1`, the growth was 68.9% (inactive).
For `Cn1cnc([N+](=O)[O-])c1/C=C1\Oc2ccc(Cl)cc2C1=O`, the growth was 79.8% (inactive).
In the case of `CCOC(=O)c1cc(/C=C/c2cccc(Cl)c2)on1`, the growth is reported as 60.3% (inactive).
In the case of `O=C1[C@H]2Cc3c([nH]c4ccccc34)[C@@H](c3ccc(Cl)cc3)N2C(=O)CN1C1CCN(Cc2c(Cl)cccc2Cl)CC1`, the growth is reported as 98.3% (inactive).
With `C=CCN1C(=O)c2ccccc2C1=O` the growth was 107% (inactive).
`c1ccc(-c2oc(-c3ccccc3)c3ccccc23)cc1` was tested, and the growth was 109% (inactive).
With `O=[N+]([O-])c1ccc(N/N=C/c2c(O)ccc3ccccc23)nc1` the growth was 36.9% (inactive).
In the case of `CCC(C)(O)CCC(C)(O)CC` (stereo not given), the growth is reported as 106% (inactive).
`NC(=O)c1cccc(-n2ccc3cc(NC(=O)Nc4ccc(N5CCOCC5)c(C(F)(F)F)c4)ccc32)n1` was tested, and the growth was 0.818% (active).
In the case of `Cc1ccc(S(=O)(=O)Oc2ccc3sc4c(CO)ccc(NCCN(C)C)c4c(=O)c3c2)cc1`, the growth is reported as -75.1% [100 µM] (active).
In the case of `COc1ccc(C(=O)c2no[n+]([O-])c2C(=O)c2ccc(OC)cc2)cc1`, the growth is reported as -88.4% (active).
For `CNC(=O)c1cc(Oc2ccc3nc(NC(=O)Nc4cc(C(F)(F)F)cc(C(F)(F)F)c4)sc3c2)ccn1`, the growth was -31.1% (active).
For `O=C(Nc1ccc(CN2CCc3nc4cc(O)c(O)cc4cc32)cc1)c1ccc(Cl)c(Cl)c1`, the growth was 97.4% (inactive).
For `OC(CC(c1ccccc1)c1cccc2ccccc12)(c1ccccc1)c1ccccc1` (stereo not given), the growth was 86.3% (inactive) and 84.5% (inactive).
With `O=C(/C=C\c1ccc(OCCCCCC[P+](c2ccccc2)(c2ccccc2)c2ccccc2)cc1)c1ccc2c(c1)OCCO2` the growth was -38.6% (active).
With `CCOC(=O)c1c[nH][nH]c1=O` the growth was 93.8% (inactive).
With `O=C1CC(c2ccccc2)Cc2nc3ccc(Br)cc3cc21` (stereo not given) the growth was 0.354% (active).
`Cc1cc(Oc2ccccc2)ccc1Nc1ncnc2ccc(-c3cnc(Cl)c(NS(C)(=O)=O)c3)cc12` was tested, and the growth was -18.9% (active).
`N=C(N)c1ccc(-c2ccc(-c3ccc(F)cc3)o2)o1` was tested, and the growth was 5.37% (active).
With `N#Cc1cccc(-c2nc3ccccn3c2NCCN2CCOCC2)c1` the growth was 111% (inactive).
`C=C1CC[C@@H]2[C@](C)(CO)[C@H](O)CC[C@@]2(C)[C@@H]1C/C(O)=C1\CCOC1=O` was tested, and the growth was 90.8% (inactive).
In the case of `Cc1[nH]c(C2CC(c3ccc(C(F)(F)F)c(F)c3)=NN2C)c(C)c1C(=O)NCC(F)(F)F` (stereo not given), the growth is reported as 81.6% (inactive).
`CC(C)(C)CC(C)(C)N(CSc1ccc(Cl)cc1)CSc1ccc(Cl)cc1` was tested, and the growth was 63.7% (inactive).
For `COc1ccc(NC(=O)Nc2ccc(-c3ccc(OC)c(OC)c3)nc2C)cc1`, the growth was 83% (inactive).
